# An excerpt weighted towards active compounds, which were near 3.5% of everything screened.
# MITF inh: human MITF inhibition, primary screen; O75030; AlphaScreen MITF homodimerization, bead proximity signal; inhibition, % at 2.6 µM; actives 0.91% (n = 650,000); AID 1259374; in the data active means inhibition above about 50%;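 further: 0% = vehicle wells with protein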
# GPR151 ag: human GPR151 activation. PathHunter beta-arrestin GPR151 cells, luminescence. activation, % at 11.2 µM. actives 1% (n = 650,000); in the data active means activation above about 4.9%;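 further: 0% = median of compound wells and 100% = cells with positive control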
# TEAD-YAP block: TEAD-YAP interaction inhibition. actives 1.4% (n = 640,000). HEK-TIYL cells, TEAD-Gal4/YAP UAS-luciferase luminescence. inhibition, % at 9.12 µM; in the data active means inhibition above about 32%;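 further: 0% = median of test compound wells and 100% = reference inhibitor wells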
# FBW7 activator: activators of human E3 ligase FBW7; Q969H0; AlphaScreen FBW7–phospho-cyclin E peptide binding, activator screen; normalized activity (activation), % at 26.1 µM; actives 0.13% (n = 650,000); in the data active means normalized activity above about 1.9%;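 further: purified mutant Fbw7 with reduced substrate affinity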
# Target sequence (Q969H0 whole entry, looked up): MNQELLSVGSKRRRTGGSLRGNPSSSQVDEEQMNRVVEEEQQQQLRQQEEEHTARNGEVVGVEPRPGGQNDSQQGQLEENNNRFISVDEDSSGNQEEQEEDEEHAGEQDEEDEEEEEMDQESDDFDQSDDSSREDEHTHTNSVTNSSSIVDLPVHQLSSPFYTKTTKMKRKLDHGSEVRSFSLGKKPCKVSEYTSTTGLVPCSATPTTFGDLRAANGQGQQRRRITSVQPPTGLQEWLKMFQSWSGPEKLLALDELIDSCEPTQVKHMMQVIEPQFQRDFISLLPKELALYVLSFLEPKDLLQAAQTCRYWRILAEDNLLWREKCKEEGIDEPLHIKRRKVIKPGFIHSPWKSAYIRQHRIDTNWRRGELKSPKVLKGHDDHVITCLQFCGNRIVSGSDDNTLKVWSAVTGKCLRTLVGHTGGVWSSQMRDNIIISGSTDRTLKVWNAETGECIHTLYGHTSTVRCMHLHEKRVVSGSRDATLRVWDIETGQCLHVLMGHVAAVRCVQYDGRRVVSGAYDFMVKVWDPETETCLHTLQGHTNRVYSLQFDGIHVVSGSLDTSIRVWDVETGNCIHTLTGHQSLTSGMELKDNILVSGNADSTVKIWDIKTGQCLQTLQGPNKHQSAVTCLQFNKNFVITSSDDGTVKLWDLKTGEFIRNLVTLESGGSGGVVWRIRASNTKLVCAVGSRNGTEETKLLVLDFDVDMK
# MITF inh conf: human MITF inhibition, confirmation; shares compounds with MITF inh; AlphaScreen MITF homodimerization, biotin/His-MITF beads; inhibition, % at 2.6 µM; actives 16% (n = 4,700);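 active means inhibition above a cutoff derived from the DMSO control wells, cut at about 28% in these data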;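 further: 0% = MITF dimer wells with DMSO only; inhibitors lower the bead chemiluminescence by keeping MITF from dimerizing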
# AlphaScreen intf2: optically interferes with AlphaScreen signal | inhibition, % at 2.6 µM | shares compounds with MITF inh | LysRS AlphaScreen counterscreen, signal interference, triplicate | actives 7.6% (n = 4,700);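 active means inhibition above a cutoff derived from the DMSO control wells, cut at about 30% in these data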
# Active calls of the source: *.
SMILES,MITF inh,GPR151 ag,TEAD-YAP block,FBW7 activator,others
COc1cc(OC)c(OC)cc1CN1CCN(Cc2ccc(C)cc2C)CC1,70*,0,1,-1,MITF inh conf=8;AlphaScreen intf2=6
CC(=O)c1ccc(OCC[N+](C)(C)Cc2ccccc2)cc1,1,3,2,0,
CCOc1ccc(CSc2n[nH]c(CC)n2)cc1,6,-1,-5,0,
Cc1nnsc1S(=O)c1ccc2ccccc2c1 (stereo not given),-12,-1,19,0,
c1ccc(-c2nc(NC3CC3)cc(-c3cccnc3)n2)cc1,17,1,23,0,
Cc1ccc2c(C)nc(N3CCCC(C(=O)N4CCCC(CO)C4)C3)nc2c1 (stereo not given),3,4,4,0,
O=C(CN1CCN(c2ccccc2F)CC1)NCCC1=CCCCC1,68*,0,-6,0,MITF inh conf=12;AlphaScreen intf2=11
COc1ccccc1C(=O)NCCn1cc(SCC(=O)Nc2cccc(C)c2)c2ccccc21,-1,-1,6,0,
COc1cccc(CN2CCN(C3CCCC3)CC2)c1OC,61*,0,8,0,MITF inh conf=4;AlphaScreen intf2=18
NNC(=O)c1cc(-c2ccc(Cl)cc2)n[nH]1,56*,1,-12,0,MITF inh conf=-2;AlphaScreen intf2=-3
Cc1cccc(OCC(=O)N/N=C/c2ccccc2O)c1,30,0,5,0,
Cc1c(C#N)c(O)n(CCCO)c(=O)c1N=Nc1c(C)n(C)n(-c2ccccc2)c1=O,84*,1,15,-1,MITF inh conf=23;AlphaScreen intf2=100*
COCCOCC(O)CN1CCN(c2ccc(C)cc2)CC1 (stereo not given),52*,1,-7,0,MITF inh conf=4;AlphaScreen intf2=1
CCC(=O)Nc1ccccc1C(=O)OCC(=O)c1cccc([N+](=O)[O-])c1,56*,0,-3,0,MITF inh conf=-1;AlphaScreen intf2=-7
Cc1ccc(N2C(=O)CNC2=S)cc1,-5,-1,0,0,
COc1cc(C2C(C(=O)OC(C)C)=C(C)NC3=C2C(=O)CC(c2ccccc2)C3)ccc1OCc1ccccc1 (stereo not given),64*,0,5,0,MITF inh conf=10;AlphaScreen intf2=17
COc1ccc2c(c1)CCc1c(C(=O)Nc3cccc(O)c3)noc1-2,-6,-6,95*,0,
O=C(CNCCc1ccc(Cl)cc1)Nc1ccccc1N1CCOCC1,65*,0,-13,0,MITF inh conf=-1;AlphaScreen intf2=18
CCOc1ccc(-c2cc(=O)c3ccc(NC(=O)c4ccncc4)cc3o2)cc1,0,1,-9,0,
CCOC(=O)c1c(NC(=O)CN2CCN(CC)CC2)sc2c1CCC2,80*,2,-2,0,MITF inh conf=7;AlphaScreen intf2=7
CCN(CCN(C)C)Cc1ccc(F)c(Br)c1,27,-1,8,0,
Cc1cccc(C(=O)N2CCCC(C(=O)Nc3cccc(-c4ccc(F)cc4)c3)C2)n1 (stereo not given),-12,0,16,0,
O=C(CN1CCN(c2ccccc2F)CC1)N1CCCc2ccccc21,53*,2,7,0,MITF inh conf=9;AlphaScreen intf2=22
CCOC(=O)C1CCCCN1Cc1ccc(Br)cc1 (stereo not given),55*,0,7,0,MITF inh conf=14;AlphaScreen intf2=1
CN(C(=O)COC(=O)c1ccc(O)cc1)c1ccccc1,21,-1,16,1,
SMILES,MITF inh,GPR151 ag,TEAD-YAP block,FBW7 activator,others
COc1ccc(N2C(S)=C(C#N)C(=O)NC2c2cccc(OC)c2)cc1 (stereo not given),15,-1,5,1,
CCNc1nc(Nc2ccccc2)c2cnn(C)c2n1,4,0,3,0,
COc1cc(NC(=O)c2ccccc2)c(OC)cc1NC(=O)CCn1nnc2ccccc21,1,0,7,0,
CCn1c2ccccc2c2cc(CN3CCN(Cc4cc(OC)ccc4O)CC3)ccc21,62*,-1,-18,0,
CCN(C(=O)c1cnc2n(c1=O)CCS2)c1ccccc1,51*,3,-8,0,MITF inh conf=7;AlphaScreen intf2=9
c1ccc(C2CCC(NCCc3ccccn3)CC2)cc1 (stereo not given),59*,0,-14,1,MITF inh conf=-20;AlphaScreen intf2=-9
COc1ccc(CN2CCN(S(C)(=O)=O)CC2)cc1Br,70*,0,10,0,MITF inh conf=5;AlphaScreen intf2=16
Nc1ccc2oc(-c3ccc(Cl)c(Cl)c3)nc2c1,-8,-4,-3,0,
CCCOc1ccc(/C(O)=C2\C(=O)C(=O)N(c3nc(C)c(C(=O)OCC)s3)C2c2ccc(C)cc2)c(C)c1 (stereo not given),8,0,-8,0,
CCOC(=O)COc1c(Br)ccc2c(C(=O)OCC)c(NC(C)=O)sc12,0,1,-4,0,
Cc1nc2ccccn2c1-c1ccnn1S(=O)(=O)c1ccc(F)cc1,73*,-1,-3,0,MITF inh conf=-2;AlphaScreen intf2=2
COc1ccc2nc(CN3CCN(C(=O)C4CC4)CC3)[nH]c2c1,68*,0,-6,0,MITF inh conf=13;AlphaScreen intf2=13
COc1cccc(C=C2C(=O)NC(=O)NC2=O)c1OCc1ccccc1Cl,5,3,0,0,
CCOc1ccc(CN2CCN(Cc3ccc(OC)c(OCc4ccccc4)c3)CC2)cc1,69*,1,16,0,MITF inh conf=-10;AlphaScreen intf2=5
COc1ccc(NC(=O)C(=O)N/N=C/c2ccc(C(=O)O)cc2)c(OC)c1,9,-1,2,0,
O=C(O)CN1C(=O)c2cccc3c(Cl)cc(Br)c1c23,2,0,1,0,
COc1cc(/C=N/NC(=O)c2n[nH]c3c2CCCC3)ccc1O,10,-1,36*,0,
COc1ccc(OC)c(NS(=O)(=O)c2ccc([N+](=O)[O-])cc2)c1,-4,-1,4,0,
Nc1ccc(-c2ccc3cnc(Nc4ccc(-n5cnc(N6CCOCC6)n5)cc4)nc3c2)cn1,2,2,65*,1,
Cc1c(C(=O)Nc2ccc3oc(=O)ccc3c2)cccc1[N+](=O)[O-],0,0,15,0,
CCc1cccc(C)c1NC(=O)c1cc(S(=O)(=O)NCCc2ccc(Cl)cc2)ccc1F,-3,3,3,0,
COc1ccc(CN2CCN(C(=O)c3ccncc3)CC2)c(OC)c1,60*,0,-16,0,MITF inh conf=17;AlphaScreen intf2=-5
CCN(CC)C(=O)C1CCCN(c2nc(NCc3nc4ccccc4[nH]3)c3ncn(C(C)C)c3n2)C1 (stereo not given),-2,1,30,0,
O=C(CNCc1ccc(F)cc1)Nc1ccccc1N1CCOCC1,63*,-1,0,0,MITF inh conf=-1;AlphaScreen intf2=8
NNC(=O)C(=O)NNc1ccccn1,70*,2,-3,0,MITF inh conf=74*;AlphaScreen intf2=101*
CC(C)n1cnc2c(NCc3nc4ccccc4[nH]3)nc(-c3csc4ccccc34)nc21,13,-1,16,1,
CC(CCc1ccccc1)NC(=O)CCC(=O)N1CCOc2ccccc21 (stereo not given),0,0,10,0,

# Screening results (PubChem)
